The structures appear in SMILES notation. Screen size: about 330,000 compounds; about 4,100 (1.2%) were called active. Cut-off read from the data, not from the text of the source: active = inhibition above about 50%; inactive = the rest. The list comes from a sample in which actives are over-represented; it also holds similar structures and randomly drawn compounds.

The experiment deals with Sentrin-specific protease 8 (Homo sapiens) (UniProt Q96LD8). Nature of the experiment: SENP8 protease inhibitors, primary screen, biochemical, luminescence (AID 2540). Conditions: purified SENP8, Z-RLRGG-aminoluciferin cleavage, at 10 µM, active compounds read high.
Sequence of Sentrin-specific protease 8 (Homo sapiens) (Q96LD8 whole entry, looked up): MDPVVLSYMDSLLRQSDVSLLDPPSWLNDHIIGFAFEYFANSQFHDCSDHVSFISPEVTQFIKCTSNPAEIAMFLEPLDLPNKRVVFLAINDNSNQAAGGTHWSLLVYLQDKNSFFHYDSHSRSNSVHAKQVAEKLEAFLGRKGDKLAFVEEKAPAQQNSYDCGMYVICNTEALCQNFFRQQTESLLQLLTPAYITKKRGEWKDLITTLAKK
Take `CCOC(=O)c1c(N)n(Cc2ccccc2)c2nc3ccccc3nc12`: the inhibition is 9.31% (inactive).

Consider `CN1CCN(c2cc(N3CCNCC3)ccc2[N+](=O)[O-])CC1`, for which the inhibition was 2.96% (inactive).

With `CC(=O)c1ccc(OC(NC(=O)Cc2ccccc2)C(Cl)(Cl)Cl)cc1` (stereo not given), the inhibition was -0.124% (inactive).

In the case of `COc1cc(Cn2c(N)c(C(=O)NCc3ccco3)c3nc4ccccc4nc32)cc(OC)c1OC`, the inhibition was 90.9% (active).

On to `COc1cccc(-c2nc3ccc(N4CCN(C)CC4)cc3[nH]2)c1`, for which the inhibition is 57.4% (active).

On to `CN(C)P(=S)(Nc1ccccc1)C(Cl)(Cl)Cl` (stereo not given), for which the inhibition is -7.38% (inactive).

With `CCOC(=O)c1c(N)n(CCN2CCOCC2)c2nc3ccccc3nc12`, the inhibition was 2.3% (inactive).

As for `Cc1nc2ccc(N3CCN(C)CC3)cc2nc1C`, the inhibition is -5.08% (inactive).

For `CCOc1ccc(CN(CCCl)CCCl)cc1C(=O)OC`, the inhibition is -7.06% (inactive).

Take `COc1ccccc1CN1CCN(C(=O)Cc2ccccc2)CC1`: the inhibition is -9.12% (inactive).

As usually defined, the inhibition is the drop in the measured response relative to a control, in per cent.

The values above are taken from PubChem BioAssay AID2540 (Sanford-Burnham Center for Chemical Genomics, 2010).
